VLA-4 inh – inhibition in human VLA-4 binding assay, primary screen, VLA-4 allosteric modulator project, MLPCN library, flow cytometry, VLA-4 expressing cells; Integrin alpha-4 (Homo sapiens), P13612; ligand binding flow cytometry; inhibition, % (about 7 µM as worked out from the volumes in the protocol); 0.2% of 330,000 active; AID 2557, 2010; in the data active = inhibition above about 50%
Target sequence (P13612 whole entry, looked up): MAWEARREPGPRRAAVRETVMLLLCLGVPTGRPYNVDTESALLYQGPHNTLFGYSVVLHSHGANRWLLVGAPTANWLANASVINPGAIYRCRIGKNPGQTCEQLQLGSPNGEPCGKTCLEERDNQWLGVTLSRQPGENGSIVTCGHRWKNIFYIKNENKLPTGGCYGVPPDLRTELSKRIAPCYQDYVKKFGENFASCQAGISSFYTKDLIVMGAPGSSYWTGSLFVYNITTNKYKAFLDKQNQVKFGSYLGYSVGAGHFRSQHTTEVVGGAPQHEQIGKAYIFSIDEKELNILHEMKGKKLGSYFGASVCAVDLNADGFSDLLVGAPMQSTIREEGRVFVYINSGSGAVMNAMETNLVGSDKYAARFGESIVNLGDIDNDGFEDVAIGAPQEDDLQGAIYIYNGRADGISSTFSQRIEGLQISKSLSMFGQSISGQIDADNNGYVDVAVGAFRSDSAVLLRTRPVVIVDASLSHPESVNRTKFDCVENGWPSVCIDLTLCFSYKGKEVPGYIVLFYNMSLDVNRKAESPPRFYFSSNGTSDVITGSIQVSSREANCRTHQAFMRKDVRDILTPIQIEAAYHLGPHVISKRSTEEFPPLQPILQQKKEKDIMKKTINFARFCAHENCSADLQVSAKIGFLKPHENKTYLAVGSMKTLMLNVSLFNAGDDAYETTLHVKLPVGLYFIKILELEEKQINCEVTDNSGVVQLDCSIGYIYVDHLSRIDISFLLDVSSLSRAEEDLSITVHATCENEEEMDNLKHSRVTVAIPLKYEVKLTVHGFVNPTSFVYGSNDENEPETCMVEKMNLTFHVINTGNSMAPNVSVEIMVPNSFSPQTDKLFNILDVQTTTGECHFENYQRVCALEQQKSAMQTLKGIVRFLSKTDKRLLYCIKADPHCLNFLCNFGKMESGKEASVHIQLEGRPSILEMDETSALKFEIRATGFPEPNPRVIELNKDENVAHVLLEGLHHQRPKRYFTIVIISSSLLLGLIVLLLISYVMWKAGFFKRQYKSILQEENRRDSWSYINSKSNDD
LAP4 TOR yeast – modulators of LAP4-GFP expression in yeast, primary screen, S. cerevisiae, multiplex flow cytometry, MLPCN library. 3 h; median GFP as percent of DMSO wells. GFP response vs DMSO, % at 10 µM. 0.34% of 320,000 active. AID 2023, 2009;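 active = GFP response vs DMSO above a set limit, about the screen mean plus 3 SD, cut at about 150% in these data; inconclusive = under 70 cell events counted for the yeast strain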
RPL19A-GFP yeast – RPL19A-GFP expression modulators in yeast, primary screen, cell-based, S. cerevisiae, multiplex flow cytometry, MLPCN; S. cerevisiae RPL19A-GFP strain, 3 h; hits give low values; percent response vs DMSO, % at 10 µM; AID 2025, 2009; 0.3% of 330,000 active;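 active = percent response vs DMSO below 50%; inconclusive = fewer than 70 events counted for the yeast strain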;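 note: median channel GFP fluorescence of the barcoded RPL19A-GFP strain; lower means less RPL19A-GFP as with rapamycin TOR inhibition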
AGP1 TOR yeast – modulators of AGP1-GFP expression in yeast TOR pathway, primary screen, cell-based, multiplex flow cytometry, S. cerevisiae, MLPCN library | 3 h; GFP as percent of DMSO wells | GFP response vs DMSO, % at 10 µM | 0.02% of 320,000 active | AID 2066, 2009;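 active = GFP response relative to DMSO above a set limit, near screen average plus 3 SD, cut at about 150% in these data; inconclusive = fewer than 70 cells counted for the yeast strain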;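 note: median GFP channel fluorescence of the gated AGP1 strain per well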
MEP2-GFP yeast – modulators of MEP2-GFP levels in yeast, primary screen, S. cerevisiae, multiplex flow cytometry, MLPCN library; AID 2016, 2009; S. cerevisiae MEP2-GFP strain, 3 h; 100% = DMSO control level; GFP response vs DMSO, % at 10 µM; 0.51% of 330,000 active;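 active = GFP response versus DMSO above a set limit, roughly screen mean plus 3 SD, cut at about 180% in these data; inconclusive = fewer than 70 cells counted for a yeast strain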;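 note: median GFP fluorescence of the barcode-gated MEP2-GFP cells per well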
CIT2-GFP yeast – modulators of CIT2-GFP expression in yeast, primary screen, S. cerevisiae, GFP fusion, multiplex flow cytometry, MLPCN library; AID 2029, 2009; GFP response vs DMSO, % at 10 µM; 0.065% of 320,000 active; S. cerevisiae CIT2-GFP strain, 3 h; 100 means same as DMSO wells;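 active = GFP response relative to DMSO above a set limit, near the screen mean plus 3 SD, cut at about 150% in these data; inconclusive = Fewer than 70 cells measured for a yeast strain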;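 note: ratio of well median GFP fluorescence to mean of DMSO wells on the plate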
LAP4-GFP pick2 – LAP4-GFP expression modulators in yeast, confirmation, cell-based, second cherry pick, flow cytometry; GFP response vs DMSO, % at 10 µM; 20% of 590 active; S. cerevisiae LAP4-GFP strain, 3 h; AID 2621, 2010; shares compounds with LAP4 TOR yeast;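 active = GFP signal as percent of the solvent control above about 150%, meaning raised reporter expression, limit read from the data; inconclusive = fewer than 70 cells counted in the well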
MEP2 cherry2 – modulators of MEP2-GFP levels in yeast, confirmation, S. cerevisiae, flow cytometry GFP, second cherry picks; shares compounds with LAP4 TOR yeast; S. cerevisiae MEP2-GFP strain, 3 h; GFP response vs DMSO, % at 10 µM; 10% of 590 active; AID 2622, 2010;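 active = GFP signal above 150% of the solvent control wells, that is a rise of more than half; inconclusive = fewer than 70 yeast cells counted in the well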;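 note: median channel GFP fluorescence of all gated yeast cells per well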
RPL19A GFP CP2 – RPL19A-GFP modulators in TOR pathway yeast, confirmation, cell-based, S. cerevisiae, flow cytometry, second cherry pick; 3% of 590 active; shares compounds with LAP4 TOR yeast; GFP response vs DMSO, % at 10 µM; S. cerevisiae RPL19A-GFP strain, 3 h; hits give low values; 100% means same as DMSO wells; AID 2623, 2010;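 active = under 65% GFP response relative to DMSO; inconclusive = yeast strain with under 70 measured events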;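 note: median GFP channel fluorescence per well over the all cells gate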
CIT2-GFP pick2 – modulators of CIT2-GFP expression in yeast, confirmation, flow cytometry, second cherry pick, single plex; shares compounds with LAP4 TOR yeast; S. cerevisiae CIT2-GFP strain, 3 h; DMSO control wells read 100%; GFP response vs DMSO, % at 10 µM; 8% of 590 active;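 active = GFP response vs DMSO above about 150%, limit read from the data; inconclusive = fewer than 70 events counted for a yeast strain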;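 note: median green fluorescence per well over all gated yeast cells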
AGP1-GFP pick2 – AGP1-GFP expression modulators, hit retest, confirmation, cell-based, flow cytometry, S. cerevisiae, cherry pick set 2. 590 tested, under 10 active. shares compounds with LAP4 TOR yeast. S. cerevisiae AGP1-GFP strain, 3 h. percent response vs DMSO, % at 10 µM. AID 2643, 2010;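 active = over 150 percent of DMSO response; inconclusive = yeast strain measured with under 70 events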;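 note: median GFP channel fluorescence over all cells without mother daughter split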
s288c autofluor – compound autofluorescence in yeast s288c, dose response, artefact control for yeast TOR pathway GFP screen, s288c strain | shares compounds with LAP4 TOR yeast | S. cerevisiae s288c, 520 nm autofluorescence, flow cytometry, 3 h; hits give high values; zero means same as solvent-only cells | fluorescence change (kMESF span) at 33 µM | 610 tested, under 10 active | AID 2757, 2010;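 active = fluorescence span over the dose series, or activity score, above about 33, limit read from the data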
s288c autofl DR – autofluorescence of compounds in yeast s288c, dose response, artefact control for yeast TOR pathway GFP screen, primary hits, KU SAR, s288c parental; shares compounds with LAP4 TOR yeast; S. cerevisiae s288c parental, compound autofluorescence, flow cytometry, 3 h; fluorescence change (span) at 33 µM; 110 tested, under 10 active; AID 488829, 2010;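 active = fluorescence change span, or the activity score built from it, above 25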
TORC1 bypass gr – wild-type yeast growth inhibition sparing TORC1 bypass cells, mechanism study for yeast TOR pathway GFP screen, BY4741 wild type, TORC1 bypass strain. shares compounds with LAP4 TOR yeast. S. cerevisiae BY4741 spot growth rating, 48-72 h; hits give low values. growth rating (0-3) at 30 µM. 120 tested, under 10 active;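 active = growth rating at most 1 for wild type yeast while the TORC1 bypass strain still grows fully, rated 3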
Large screens that a line does not name were inactive (follow-up assays come after a bar, where shown). In the library only some 1.1% were active in any assay of this set; here they are far more common.

CCCN(CC(=O)Nc1ccccc1C)C(=O)c1ccc(-c2ccc([N+](=O)[O-])cc2)o1	LAP4 TOR yeast 196, MEP2-GFP yeast 609 | LAP4-GFP pick2 inactive | MEP2 cherry2 inactive | RPL19A GFP CP2 inactive | CIT2-GFP pick2 inactive | AGP1-GFP pick2 inactive
Cc1cccc(NC(=O)CN2CCc3cc4c(cc3C2C)OCCCO4)c1 (configuration not stated)	none
COc1ccccc1CNC(=O)[C@@H](NC(=O)C1CCN(C(=O)[C@@H]2CCCN2)CC1)C(C)C	none
Fc1ccc(N=c2ssnc2Cl)c(F)c1	none
CCOC(=O)COc1ccc2ccccc2c1/C=C/[N+](=O)[O-]	LAP4 TOR yeast 230 | LAP4-GFP pick2 293 | MEP2 cherry2 inactive | RPL19A GFP CP2 inactive | CIT2-GFP pick2 inactive | AGP1-GFP pick2 inactive | s288c autofluor inactive
CCCc1cc(=O)[nH]c(SCC(=O)N2CCCCCC2)n1	none
CCN(CC)c1ccc(/C=C2\C(=O)c3ccc(C(=O)O)cc3C2=O)cc1	LAP4 TOR yeast 234.8, MEP2-GFP yeast 323.2, CIT2-GFP yeast 227.5 | LAP4-GFP pick2 276.6 | MEP2 cherry2 391.3 | RPL19A GFP CP2 inactive | CIT2-GFP pick2 262.8 | AGP1-GFP pick2 inactive | s288c autofluor inactive
CCc1ccc(/C=C/C(=O)c2cc(Br)ccc(=O)c2O)cc1	none | LAP4-GFP pick2 156 | MEP2 cherry2 inactive | RPL19A GFP CP2 inactive | CIT2-GFP pick2 inactive | AGP1-GFP pick2 inactive | s288c autofluor inactive
CCCc1cc(C(=O)N2CCCC(C(=O)c3ccc(Cl)cc3)C2)n(C)n1 (configuration not stated)	none
O=[N+]([O-])c1cc(S(=O)(=O)C(F)(F)F)ccc1Sc1nc2ccccc2s1	LAP4 TOR yeast 159 | s288c autofluor inactive | s288c autofl DR inactive | TORC1 bypass gr inactive
O=c1oc2cc(Oc3c([N+](=O)[O-])cc(C(F)(F)F)cc3[N+](=O)[O-])ccc2c2c1CCCC2	LAP4 TOR yeast 294 | s288c autofluor inactive
O=S1(=O)C=C(Sc2nc3ccccc3s2)c2ccccc21	LAP4 TOR yeast 172.1 | LAP4-GFP pick2 175.0 | MEP2 cherry2 inactive | RPL19A GFP CP2 inactive | CIT2-GFP pick2 inactive | AGP1-GFP pick2 inactive | s288c autofluor inactive
CN(C)NC(=S)Nc1ccc(S(=O)(=O)N2CCCCC2)cc1	none | LAP4-GFP pick2 inactive | MEP2 cherry2 inactive | RPL19A GFP CP2 inactive | CIT2-GFP pick2 inactive | AGP1-GFP pick2 inactive | s288c autofluor inactive
O=C(CNC(=S)N(Cc1ccccc1)Cc1ccccc1F)NCCc1ccc(Cl)cc1	none | LAP4-GFP pick2 inactive | MEP2 cherry2 inactive | RPL19A GFP CP2 inactive | CIT2-GFP pick2 inactive | AGP1-GFP pick2 inactive
COc1ccc(CNC(=O)c2ccc(N3CCC4(CC3)CC(c3ccc(Cl)cc3)=NO4)c(N)c2)cc1	none
O=C(/C=C/c1ccnc2ccccc12)c1cccs1	LAP4 TOR yeast 172 | s288c autofluor inactive
CCOc1cc2c(C#N)c(N3CCOCC3)nc(N)c2c(N)n1	none (no result: AGP1 TOR yeast)
O=C(Cn1ncc2c([nH]c3ccccc32)c1=O)NCC1CCN(Cc2ccccc2F)CC1	none
N/C(Cc1ccc(Cl)cc1Cl)=N\OC(=O)c1ccccc1	LAP4 TOR yeast 170 | s288c autofluor inactive
CCc1cccc2sc(N3CCN(C(=O)c4ccc([N+](=O)[O-])o4)CC3)nc12	RPL19A-GFP yeast 32 | s288c autofluor inactive
COc1ccc(C(=O)NNC(=S)NC(=O)/C=C/c2cccs2)cc1	LAP4 TOR yeast 186.1 | s288c autofluor inactive | s288c autofl DR inactive | TORC1 bypass gr inactive
CC1CC1C(=O)OCC(=O)N(C)c1c(N)n(Cc2ccccc2)c(=O)[nH]c1=O (configuration not stated)	none
Cc1cccc(/N=C/c2c(O)ccc3oc4c(c23)CCCC4)n1	none
CCCN(CC(=O)Nc1ccccc1OC)C(=O)c1ccc(S(=O)(=O)Nc2ccccc2)cc1	none
CCOc1cc2c(C#N)c(N(CC)CC)nc(N)c2c(N)n1	LAP4 TOR yeast 153 | LAP4-GFP pick2 inactive | MEP2 cherry2 inactive | RPL19A GFP CP2 inactive | CIT2-GFP pick2 inactive | AGP1-GFP pick2 inactive
CN(C)S(=O)(=O)c1cccc(C(=O)Nc2ccccc2C(=O)NC2CC2)c1	LAP4 TOR yeast 152 | LAP4-GFP pick2 inactive | MEP2 cherry2 inactive | RPL19A GFP CP2 inactive | CIT2-GFP pick2 inactive | AGP1-GFP pick2 inactive
Cc1onc(-c2ccccc2)c1C(=O)NNC(=S)NC(=O)c1ccc(Cl)cc1Cl	none
O=C(NCC(=O)N1CCC(N2CCCCC2)CC1)C1CCCCC1	RPL19A-GFP yeast 26, MEP2-GFP yeast 230 | LAP4-GFP pick2 inactive | MEP2 cherry2 inactive | RPL19A GFP CP2 inactive | CIT2-GFP pick2 inactive | AGP1-GFP pick2 inactive
CSCC[C@H](NC(=O)[C@@H]1Cc2ccccc2CN1)C(=O)Nc1ccc2c(c1)OCCO2	none
Cc1ccc(/C=C2/C(=O)ON=C2c2ccccc2)o1	LAP4 TOR yeast 257.1 | s288c autofluor inactive | s288c autofl DR inactive | TORC1 bypass gr inactive
O=c1oc(Cl)c(Cl)c2ccccc12	LAP4 TOR yeast 191.5 | LAP4-GFP pick2 inactive | MEP2 cherry2 inactive | RPL19A GFP CP2 inactive | CIT2-GFP pick2 inactive | AGP1-GFP pick2 inactive

Screening results as filed in PubChem BioAssay.
